Results from the supplement of paper PMC11732987, “Enantioselective OTUD7B fragment discovery through chemoproteomics screening and high-throughput optimisation” (Communications Chemistry, 2025).

What was measured:
Assay in all cases: log2 ratio of Biotin-Ahx-Ub-VS probe labelling (fragment/DMSO); higher = less target engagement (more negative = stronger competition), active = hit call of the paper (q ≤ 0.05, log2 ratio ≤ -1)
Details in all cases: compound concentration: 200 uM; treatment time: 3 h
USP34 = USP34 (UniProt Q70CQ2)
Sequence of USP34 (Q70CQ2 whole entry, the tested form may be a part): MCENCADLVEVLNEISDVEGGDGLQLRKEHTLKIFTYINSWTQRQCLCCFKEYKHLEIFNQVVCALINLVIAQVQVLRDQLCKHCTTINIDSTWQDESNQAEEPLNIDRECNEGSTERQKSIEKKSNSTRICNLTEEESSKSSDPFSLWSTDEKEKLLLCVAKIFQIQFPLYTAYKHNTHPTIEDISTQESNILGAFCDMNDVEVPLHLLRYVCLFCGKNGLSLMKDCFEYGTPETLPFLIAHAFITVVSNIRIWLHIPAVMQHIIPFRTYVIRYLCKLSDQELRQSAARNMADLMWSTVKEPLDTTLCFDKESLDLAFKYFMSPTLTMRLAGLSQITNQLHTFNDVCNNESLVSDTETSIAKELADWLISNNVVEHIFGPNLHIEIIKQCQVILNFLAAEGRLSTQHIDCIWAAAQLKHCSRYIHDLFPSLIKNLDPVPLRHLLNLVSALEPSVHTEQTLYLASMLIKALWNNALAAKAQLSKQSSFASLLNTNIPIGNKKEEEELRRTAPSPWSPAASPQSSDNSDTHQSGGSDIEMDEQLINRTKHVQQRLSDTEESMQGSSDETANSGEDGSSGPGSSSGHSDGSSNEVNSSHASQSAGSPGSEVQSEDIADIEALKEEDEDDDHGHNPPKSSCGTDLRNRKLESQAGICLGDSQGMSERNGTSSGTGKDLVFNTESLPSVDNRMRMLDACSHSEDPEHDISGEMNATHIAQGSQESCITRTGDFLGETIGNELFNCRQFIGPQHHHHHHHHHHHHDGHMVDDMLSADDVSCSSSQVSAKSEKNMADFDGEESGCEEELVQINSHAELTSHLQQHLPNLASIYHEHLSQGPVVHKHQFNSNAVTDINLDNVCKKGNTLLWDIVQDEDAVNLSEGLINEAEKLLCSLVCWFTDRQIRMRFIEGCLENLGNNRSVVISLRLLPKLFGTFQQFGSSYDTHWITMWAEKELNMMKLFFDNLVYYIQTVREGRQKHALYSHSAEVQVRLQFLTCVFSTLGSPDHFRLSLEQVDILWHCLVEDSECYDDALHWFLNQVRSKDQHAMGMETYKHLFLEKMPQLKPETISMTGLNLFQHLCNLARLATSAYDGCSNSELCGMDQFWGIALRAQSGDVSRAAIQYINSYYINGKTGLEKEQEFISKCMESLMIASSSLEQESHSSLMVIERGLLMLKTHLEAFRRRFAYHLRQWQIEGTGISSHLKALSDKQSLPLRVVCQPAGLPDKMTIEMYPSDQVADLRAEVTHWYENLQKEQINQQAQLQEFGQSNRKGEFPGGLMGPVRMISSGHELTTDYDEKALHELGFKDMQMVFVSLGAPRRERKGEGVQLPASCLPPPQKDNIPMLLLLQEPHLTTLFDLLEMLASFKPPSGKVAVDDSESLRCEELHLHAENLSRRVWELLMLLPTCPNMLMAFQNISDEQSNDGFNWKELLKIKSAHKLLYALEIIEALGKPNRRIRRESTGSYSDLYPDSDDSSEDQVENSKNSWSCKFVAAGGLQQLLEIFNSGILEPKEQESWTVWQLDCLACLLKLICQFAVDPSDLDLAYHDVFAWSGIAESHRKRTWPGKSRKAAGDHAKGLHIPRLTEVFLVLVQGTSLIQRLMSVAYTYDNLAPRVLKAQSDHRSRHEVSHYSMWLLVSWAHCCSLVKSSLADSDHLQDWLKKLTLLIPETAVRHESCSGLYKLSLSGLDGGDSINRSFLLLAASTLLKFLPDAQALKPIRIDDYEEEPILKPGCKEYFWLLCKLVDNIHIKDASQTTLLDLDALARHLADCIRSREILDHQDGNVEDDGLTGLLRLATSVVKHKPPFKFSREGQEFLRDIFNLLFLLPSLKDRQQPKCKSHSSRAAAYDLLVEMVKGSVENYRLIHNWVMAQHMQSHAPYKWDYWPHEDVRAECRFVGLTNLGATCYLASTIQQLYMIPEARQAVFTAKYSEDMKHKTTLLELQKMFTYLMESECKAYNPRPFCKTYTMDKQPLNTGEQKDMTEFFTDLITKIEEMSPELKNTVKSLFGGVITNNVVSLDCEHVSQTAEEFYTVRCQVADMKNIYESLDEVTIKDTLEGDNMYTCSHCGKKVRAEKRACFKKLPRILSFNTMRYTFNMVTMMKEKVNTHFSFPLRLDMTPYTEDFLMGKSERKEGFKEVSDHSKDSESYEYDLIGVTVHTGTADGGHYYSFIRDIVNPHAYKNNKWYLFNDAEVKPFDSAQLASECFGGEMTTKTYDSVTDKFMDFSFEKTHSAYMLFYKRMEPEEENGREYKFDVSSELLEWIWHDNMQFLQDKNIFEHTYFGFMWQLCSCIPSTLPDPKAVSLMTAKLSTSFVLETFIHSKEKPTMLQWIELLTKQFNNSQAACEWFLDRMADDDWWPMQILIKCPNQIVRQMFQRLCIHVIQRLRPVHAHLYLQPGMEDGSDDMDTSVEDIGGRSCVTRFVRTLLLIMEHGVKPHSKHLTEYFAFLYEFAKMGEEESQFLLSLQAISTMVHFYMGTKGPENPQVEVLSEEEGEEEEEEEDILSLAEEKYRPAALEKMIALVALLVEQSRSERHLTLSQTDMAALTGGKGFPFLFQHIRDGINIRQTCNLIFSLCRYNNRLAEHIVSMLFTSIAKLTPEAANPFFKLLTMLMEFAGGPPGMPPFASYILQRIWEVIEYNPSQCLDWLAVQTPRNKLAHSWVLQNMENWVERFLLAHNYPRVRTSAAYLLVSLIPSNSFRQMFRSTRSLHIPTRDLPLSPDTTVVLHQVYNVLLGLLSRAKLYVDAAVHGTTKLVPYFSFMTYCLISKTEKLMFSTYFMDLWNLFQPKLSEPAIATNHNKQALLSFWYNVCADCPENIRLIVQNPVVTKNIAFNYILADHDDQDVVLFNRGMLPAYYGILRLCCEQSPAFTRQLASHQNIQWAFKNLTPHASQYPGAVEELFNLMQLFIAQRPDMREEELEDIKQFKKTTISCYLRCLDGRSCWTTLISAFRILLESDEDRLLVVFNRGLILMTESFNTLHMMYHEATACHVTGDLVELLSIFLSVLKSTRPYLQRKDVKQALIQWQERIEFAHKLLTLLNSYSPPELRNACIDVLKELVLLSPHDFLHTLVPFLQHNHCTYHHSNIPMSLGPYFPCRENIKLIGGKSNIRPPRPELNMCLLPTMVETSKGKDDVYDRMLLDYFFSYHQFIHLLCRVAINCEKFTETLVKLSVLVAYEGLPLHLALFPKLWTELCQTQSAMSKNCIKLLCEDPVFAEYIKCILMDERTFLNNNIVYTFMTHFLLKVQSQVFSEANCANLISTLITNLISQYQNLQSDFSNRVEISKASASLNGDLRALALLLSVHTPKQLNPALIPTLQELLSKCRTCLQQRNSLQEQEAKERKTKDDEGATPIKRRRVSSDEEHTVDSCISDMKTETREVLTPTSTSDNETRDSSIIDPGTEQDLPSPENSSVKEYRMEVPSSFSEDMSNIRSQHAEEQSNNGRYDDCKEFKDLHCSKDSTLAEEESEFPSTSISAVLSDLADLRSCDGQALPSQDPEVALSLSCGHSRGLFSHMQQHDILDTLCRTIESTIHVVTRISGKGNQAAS
Outline: (§1)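 HEK293T lysate, 495 µg per sample in Tris/CHAPS/IGEPAL buffer with protease inhibitors, was treated in triplicate with fragment at 200 µM or vehicle for 3 h and then with Biotin-Ahx-Ub-VS at 0.5 µM final for 1 h. Labelled DUBs were NeutrAvidin-enriched, digested with LysC and trypsin, and run by diaPASEF LC-MS/MS. Spectronaut label-free quantities were global-median-normalised, and values are average log2 fragment/vehicle ratios by unpaired t-test on proteins with ≥2 unique peptides.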

USP36 = target: T1, USP36 (UniProt Q9P275)
T1 sequence (whole entry): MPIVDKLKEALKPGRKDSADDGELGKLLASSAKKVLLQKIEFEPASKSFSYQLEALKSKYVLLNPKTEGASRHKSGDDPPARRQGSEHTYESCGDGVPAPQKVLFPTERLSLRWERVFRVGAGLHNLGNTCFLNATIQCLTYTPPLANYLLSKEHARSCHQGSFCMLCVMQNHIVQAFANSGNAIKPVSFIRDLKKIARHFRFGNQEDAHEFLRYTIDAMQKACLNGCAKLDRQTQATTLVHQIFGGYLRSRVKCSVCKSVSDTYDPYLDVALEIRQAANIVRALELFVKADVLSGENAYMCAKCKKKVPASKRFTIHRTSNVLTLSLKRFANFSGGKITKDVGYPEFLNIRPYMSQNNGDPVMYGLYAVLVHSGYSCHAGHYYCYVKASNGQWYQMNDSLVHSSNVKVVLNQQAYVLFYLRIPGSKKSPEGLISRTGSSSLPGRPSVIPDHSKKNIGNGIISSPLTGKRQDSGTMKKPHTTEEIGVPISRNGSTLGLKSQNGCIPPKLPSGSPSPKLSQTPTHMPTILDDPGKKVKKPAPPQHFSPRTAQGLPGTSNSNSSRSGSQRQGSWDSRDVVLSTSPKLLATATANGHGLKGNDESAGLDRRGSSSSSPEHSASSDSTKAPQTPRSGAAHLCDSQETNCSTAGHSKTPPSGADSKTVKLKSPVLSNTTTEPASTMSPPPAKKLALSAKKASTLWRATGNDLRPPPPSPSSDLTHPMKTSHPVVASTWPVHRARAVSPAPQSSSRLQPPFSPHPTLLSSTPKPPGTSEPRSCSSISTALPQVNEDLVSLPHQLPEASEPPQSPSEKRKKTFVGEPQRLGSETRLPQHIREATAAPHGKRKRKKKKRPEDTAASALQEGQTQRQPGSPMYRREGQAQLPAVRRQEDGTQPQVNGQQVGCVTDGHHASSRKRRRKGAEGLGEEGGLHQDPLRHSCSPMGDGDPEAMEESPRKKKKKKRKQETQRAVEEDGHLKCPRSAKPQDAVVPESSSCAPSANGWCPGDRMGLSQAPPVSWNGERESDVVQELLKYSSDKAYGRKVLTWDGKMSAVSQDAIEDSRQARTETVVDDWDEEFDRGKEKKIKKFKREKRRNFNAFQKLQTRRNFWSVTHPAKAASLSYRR
Outline: as §1

USP38 = target: T2, USP38 (UniProt Q8NB14)
T2 sequence (whole entry): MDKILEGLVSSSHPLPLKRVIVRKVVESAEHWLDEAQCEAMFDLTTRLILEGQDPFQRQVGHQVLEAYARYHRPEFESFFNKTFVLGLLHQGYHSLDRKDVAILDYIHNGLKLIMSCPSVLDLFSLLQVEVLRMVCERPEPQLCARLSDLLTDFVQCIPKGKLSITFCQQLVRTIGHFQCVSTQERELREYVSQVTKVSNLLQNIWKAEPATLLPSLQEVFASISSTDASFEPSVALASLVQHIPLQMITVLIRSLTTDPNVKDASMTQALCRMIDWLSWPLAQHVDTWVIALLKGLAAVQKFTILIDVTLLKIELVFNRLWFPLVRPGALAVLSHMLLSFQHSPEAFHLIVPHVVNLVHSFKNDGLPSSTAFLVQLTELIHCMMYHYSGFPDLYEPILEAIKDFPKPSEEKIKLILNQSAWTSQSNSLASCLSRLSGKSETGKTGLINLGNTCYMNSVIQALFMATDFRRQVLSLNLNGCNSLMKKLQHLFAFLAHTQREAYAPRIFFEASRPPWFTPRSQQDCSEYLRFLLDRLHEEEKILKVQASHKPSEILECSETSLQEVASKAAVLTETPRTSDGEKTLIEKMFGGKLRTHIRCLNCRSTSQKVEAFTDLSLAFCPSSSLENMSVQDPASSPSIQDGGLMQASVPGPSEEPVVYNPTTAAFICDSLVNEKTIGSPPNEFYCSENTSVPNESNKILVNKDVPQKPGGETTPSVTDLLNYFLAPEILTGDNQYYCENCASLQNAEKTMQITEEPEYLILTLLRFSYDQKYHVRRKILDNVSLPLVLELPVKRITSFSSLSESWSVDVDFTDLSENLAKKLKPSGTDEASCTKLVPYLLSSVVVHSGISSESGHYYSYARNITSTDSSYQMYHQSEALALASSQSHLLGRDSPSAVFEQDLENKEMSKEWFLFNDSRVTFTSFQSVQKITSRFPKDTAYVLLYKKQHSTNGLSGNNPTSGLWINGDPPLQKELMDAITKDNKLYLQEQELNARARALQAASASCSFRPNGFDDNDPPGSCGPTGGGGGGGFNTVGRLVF
Outline: as §1

USP39 = target: T3, USP39 (UniProt Q53GS9)
T3 sequence (whole entry): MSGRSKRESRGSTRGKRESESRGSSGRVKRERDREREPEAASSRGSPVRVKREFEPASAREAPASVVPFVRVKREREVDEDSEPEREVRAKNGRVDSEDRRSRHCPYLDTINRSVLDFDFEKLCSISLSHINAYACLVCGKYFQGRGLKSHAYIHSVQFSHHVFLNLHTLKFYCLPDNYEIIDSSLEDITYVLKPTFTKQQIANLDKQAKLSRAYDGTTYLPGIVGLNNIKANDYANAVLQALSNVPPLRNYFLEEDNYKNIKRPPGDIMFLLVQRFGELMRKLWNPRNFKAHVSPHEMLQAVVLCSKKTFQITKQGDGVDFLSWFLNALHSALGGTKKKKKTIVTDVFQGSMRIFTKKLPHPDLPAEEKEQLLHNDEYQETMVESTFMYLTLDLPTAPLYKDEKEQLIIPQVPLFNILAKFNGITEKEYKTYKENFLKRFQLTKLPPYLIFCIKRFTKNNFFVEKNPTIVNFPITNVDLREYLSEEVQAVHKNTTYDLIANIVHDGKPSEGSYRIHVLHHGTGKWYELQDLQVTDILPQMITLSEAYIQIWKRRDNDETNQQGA
Outline: as §1

USP4 = target: T4, USP4 (UniProt Q13107)
T4 sequence (whole entry): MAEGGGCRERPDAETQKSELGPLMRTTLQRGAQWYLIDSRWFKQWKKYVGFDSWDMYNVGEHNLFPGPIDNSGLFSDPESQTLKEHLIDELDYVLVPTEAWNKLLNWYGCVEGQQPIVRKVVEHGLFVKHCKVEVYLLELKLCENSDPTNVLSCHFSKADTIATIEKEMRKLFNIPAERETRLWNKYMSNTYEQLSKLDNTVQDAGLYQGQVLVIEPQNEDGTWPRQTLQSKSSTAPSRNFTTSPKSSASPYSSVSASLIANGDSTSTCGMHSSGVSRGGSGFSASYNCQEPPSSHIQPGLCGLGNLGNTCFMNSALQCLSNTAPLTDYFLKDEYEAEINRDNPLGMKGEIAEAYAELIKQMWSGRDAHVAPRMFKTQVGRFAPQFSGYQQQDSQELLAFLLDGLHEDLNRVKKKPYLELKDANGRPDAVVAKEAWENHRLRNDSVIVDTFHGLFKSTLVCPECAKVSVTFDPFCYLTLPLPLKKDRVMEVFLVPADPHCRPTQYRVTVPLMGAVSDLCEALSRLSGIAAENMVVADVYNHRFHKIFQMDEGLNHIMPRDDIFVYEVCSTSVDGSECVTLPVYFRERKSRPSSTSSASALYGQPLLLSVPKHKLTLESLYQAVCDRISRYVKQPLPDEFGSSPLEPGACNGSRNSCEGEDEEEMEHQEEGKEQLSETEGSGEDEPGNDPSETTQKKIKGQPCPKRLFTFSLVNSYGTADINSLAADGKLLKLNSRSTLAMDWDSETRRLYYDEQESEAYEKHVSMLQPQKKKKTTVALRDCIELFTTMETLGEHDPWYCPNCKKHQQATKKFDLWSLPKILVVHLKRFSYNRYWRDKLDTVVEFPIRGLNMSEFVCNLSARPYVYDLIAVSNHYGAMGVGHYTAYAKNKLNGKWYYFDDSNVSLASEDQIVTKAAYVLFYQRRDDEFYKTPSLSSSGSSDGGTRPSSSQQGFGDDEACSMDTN
Outline: as §1

Measured: log2 ratio of Biotin-Ahx-Ub-VS probe labelling

O=C(CCl)N(C1CCCC1)C1CCS(=O)(=O)C1 (stereo not given)
inactive: USP34 -0.0865 | USP36 -0.298 | USP38 -0.0626 | USP39 0.151 | USP4 0.0894
